Screening results from PubChem.
Shiga inhibitor: blocks Shiga toxin action in Vero cells; Vero cells, Shiga toxin protein synthesis inhibition reporter; inhibition, % at 38.7 µM; 9.2% of 290,000 active; AID 2315; in the data active means inhibition mostly above about 28%, no sharp cut-off; inactive means mostly below about 43%; further: 0% is about no effect
SARS PLpro yeast: blocks SARS-CoV papain-like protease in a yeast assay | S. cerevisiae expressing SARS-CoV PLpro, growth rescue | Potency, µM (titrated, usually from 32.9 µM), for inactives: at the highest dose activity, positive = growth rescue, hits mostly activators | 0.19% of 330,000 active | AID 485353; calls by dose curve; further: potency means the concentration at half of the fitted maximal effect; 0% is about no effect; nearly all actives have a fitted effect of over 55% in size
Pf growth 48h: P. falciparum growth inhibition at 48 hours (one generation). P. falciparum luciferase growth in erythrocytes, 48 h. Potency, µM (highest dose often 28.7 µM), inactives show at the top dose activity change, negative = inhibition, hits mostly inhibitors. 5.9% of 310,000 active. AID 504832; further: potency means the concentration at half of the fitted maximal effect; on the % scale 0 is the no-effect control and ±100 the full control effect
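Parasite viability was followed by luminescence of a genomically integrated firefly luciferase. Cultures held 0.1% parasitemia at 2% hematocrit (final), incubated under 5% CO2 at 37 C.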
Pf growth 96h: P. falciparum growth inhibition at 96 hour, primary screen for plastid delayed-death inhibitors. P. falciparum luciferase reporter growth, 96 h. Potency, µM (series often up to 28.7 µM), for the others: at the highest dose activity change, negative = inhibition, actives largely listed as inhibitors. 6.9% of 320,000 active. AID 504834; further: potency means the concentration at half of the fitted maximal effect; on the % scale 0 is the no-effect control and ±100 the full control effect
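Parasite growth measured via integrated firefly luciferase reporter in P. falciparum. Infected erythrocytes at 2% hematocrit, 0.05% parasitemia final were treated 96 hours at 37 C under 5% CO2, and luminescence was read.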
AMA1-RON2 inh: disrupts binding of P. falciparum AMA1 to RON2; AlphaScreen AMA1-biotinylated RON2 peptide binding; Potency, µM (highest dose often 58.2 µM), for the others: top-dose activity change, negative = inhibition, hits mostly inhibitors; 0.2% of 360,000 active; AID 720542;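 further: potency means the concentration at half of the fitted maximal effect; 0% = vehicle wells and -100% = peptide control; nearly all actives have a fitted effect of over 45% in size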
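AMA1 (3D7) with his tag at 25 nM final met compounds first, then biotinylated RON2 peptide at 25 nM; detection used donor plus acceptor beads, 10 µg/mL apiece, read by AlphaScreen after 30 min at room temperature.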
CHX counter: affects cycloheximide protein synthesis inhibition readout, counter-screen; cell reporter, cycloheximide protein synthesis inhibition counterscreen; max response, %; 12% of 300,000 active; AID 2314; in the data active means max response mostly above about 13%, no sharp cut-off; inactive means mostly below about 14%; further: read at 38.3 µM for the half of the compounds with a filed dose; 0% is about no effect
The depositor's hits bear a star; ! = repeats disagree; [ ] = another dose, or the depositor's remark. Rows were chosen to be rich in hits. Some 19% of all compounds tested hit in one or more screens of this group. Unless noted, the call rests on the fitted dose curve; in most records, active means well fitted curve in the direction sought with a large enough effect; inconclusive means small, poorly fitted or top-dose-only effect, or another doubt; inactive means no such curve, though single readings can be large; an effect the other way counts as inactive or inconclusive.

For Cc1cccc(-c2ncc(CN3CCN(CC(C)C)C(CCO)C3)cn2)c1 (stereo not given) the results were Shiga inhibitor 41*, SARS PLpro yeast 0%, Pf growth 48h 22%, Pf growth 96h -14%, AMA1-RON2 inh 0% and CHX counter 15.
`O=C(COc1ccc2oc(-c3ccccc3)cc(=O)c2c1)Nc1ccccc1` gave Shiga inhibitor -4, SARS PLpro yeast 14%, Pf growth 48h 13%, Pf growth 96h 3.7µM*, AMA1-RON2 inh 1% and CHX counter -2.
For O=C(Nc1ccccc1N1CCOCC1)c1cc2ccccc2o1 the results were Shiga inhibitor 28, SARS PLpro yeast -2%, Pf growth 48h -3%, Pf growth 96h inconclusive, AMA1-RON2 inh 3% and CHX counter 12.
C/C=C/COC(=O)c1[nH]c2c(c1C)C(=O)CC(c1ccc(N(C)C)cc1)C2 (stereo not given) was read as Shiga inhibitor 20, SARS PLpro yeast -16%, Pf growth 48h inconclusive, Pf growth 96h 17%, AMA1-RON2 inh -16% and CHX counter 23*.
Screening O=C(C1CCN(S(=O)(=O)c2cccc3cccnc23)CC1)N1CCCCC1 returned Shiga inhibitor -8, SARS PLpro yeast 0%, Pf growth 48h -20%, Pf growth 96h 6%, AMA1-RON2 inh -2% and CHX counter 10.
`O=C(Nc1ccc(S(=O)(=O)Nc2ccc(Cl)cc2)cc1)C1CCCO1` (stereo not given) gave Shiga inhibitor -11, SARS PLpro yeast 8%, Pf growth 48h -3%, AMA1-RON2 inh 2% and CHX counter -2.
Screening O=C(CNC(=O)c1ccc(F)cc1)NCc1ccc(Cl)cc1 returned Shiga inhibitor -6, SARS PLpro yeast -1%, Pf growth 48h 17%, Pf growth 96h 50%, AMA1-RON2 inh -9% and CHX counter 0.
COc1cccc(NC(=O)c2ccc(-c3ccc([N+](=O)[O-])cc3)o2)c1 was read as Shiga inhibitor 70*, SARS PLpro yeast -1%, Pf growth 48h inconclusive, Pf growth 96h inconclusive, AMA1-RON2 inh -10% and CHX counter 18*.
Screening COc1cc(C(=O)N2CCN(C3=NS(=O)(=O)c4ccccc43)CC2)cc(OC)c1OC returned AMA1-RON2 inh 23%.
CCOC1=C2[C@@H](CN(S(=O)(=O)c3ccc(C)cc3)[C@H]2c2ccc(Cl)cc2)[C@H]2C(=O)N(c3ccccc3)C(=O)[C@H]2C1 was read as AMA1-RON2 inh 3%.
For Cc1ccc(CNC(=O)CN2C(=O)COc3ccc(S(=O)(=O)N4CCCCC4)cc32)o1 the results were Shiga inhibitor 10, SARS PLpro yeast 0%, Pf growth 48h 7%, Pf growth 96h -16%, AMA1-RON2 inh -8% and CHX counter 9.
For COc1ccc(CN2C(=O)C(CC(C)C)Nc3ncnc(N4CCN(c5ccccc5)CC4)c32)cc1 (stereo not given) the results were SARS PLpro yeast 2%, Pf growth 48h 2.6µM*, Pf growth 96h 12µM* and AMA1-RON2 inh -19%.
For c1ccc(COc2cncc(-c3cccnc3)c2)cc1 the results were SARS PLpro yeast 3%, Pf growth 48h 10µM*, Pf growth 96h inconclusive and AMA1-RON2 inh 0%.
`Cc1ccc(NC(=S)Nc2cccc3cnccc23)cc1` gave Shiga inhibitor 20, SARS PLpro yeast -3%, Pf growth 48h inconclusive, Pf growth 96h inconclusive, AMA1-RON2 inh 7% and CHX counter 26*.
CC(C)OC(=O)CCC1(C(=O)O)CCC(=O)NC1 (stereo not given) was read as Shiga inhibitor -6, SARS PLpro yeast 2%, Pf growth 48h 1.3µM*, AMA1-RON2 inh 5% and CHX counter -2.
Screening COC(=O)[C@H](CC(C)C)N1Cc2cc(OC)cc(OC)c2-c2ccccc2S1(=O)=O returned SARS PLpro yeast 8% and AMA1-RON2 inh -13%.
`COc1ccc(-n2ncc3c(SCC(=O)OC(C)C)ncnc32)cc1` gave AMA1-RON2 inh 0%.
